About 1,900 (0.58%) of roughly 330,000 compounds were called active. About 4% were inconclusive and are not listed. The list is a sample of the results. Measured potencies and affinities stand elsewhere. A number with no mark means an inactive call. Cut-off read from the data, not from the text of the source: inconclusive = inhibition above about 70% without an active follow-up result; inactive = below that.
Test: M. tuberculosis growth inhibition, HTS (AID 449762);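 note: bacterial growth assessed after seven days of incubation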
Details: M. tuberculosis H37Rv growth inhibition, 7H9 media; at 25 µM; active compounds read high
C[C@H]1CN([C@@H](C)CO)C(=O)Cc2cc(NS(C)(=O)=O)ccc2O[C@@H]1CN(C)Cc1ccc(Cl)c(Cl)c1 showed an inhibition of 4.73%. COc1ccc(C2=Nn3c(nnc3-c3ccccc3Cl)SC2)cc1OC1CCCC1 gave an inhibition of 51.6%. COc1ccc(C2=Nn3c(nnc3-c3ccccc3OC)SC2)cc1OC1CCCC1 gave an inhibition of 63.1%. Compound COc1ccccc1OP(=O)(Nc1cccnc1)Oc1ccccc1OC has an inhibition of -4.39%. In the case of CCN1CCN(Cc2c(OC)ccc3ccccc23)CC1, the inhibition is reported as 5.17%. Work on C[C@H]1COC(=O)[C@H](Cc2ccc(F)cc2)CC/C=C/C[C@@H](CC(=O)N[C@@H](CO)Cc2ccccc2)C(=O)N1 yielded an inhibition of 7.3%. CCOc1ccc(C(=O)NCC(=O)N2CCC(C)CC2)cc1OCC gave an inhibition of -0.53%. For Cc1csc(NC(=O)Nc2cccc(Cl)c2)n1, the inhibition was -2.56%. In the case of Fc1ccc(NC(=S)Nc2cccc(Cl)c2)cc1, the inhibition is reported as 21.8%. Compound O=C(OCC(=O)N1CCc2ccccc21)c1cccnc1Cl has an inhibition of -2.8%. CSc1ncccc1C(=O)OCC(=O)N1CCc2ccccc21 showed an inhibition of -3.03%. CC1CCCC(NC(=O)COC(=O)COc2ccc(Br)cc2)C1C (stereo unspecified) showed an inhibition of 10.5%. In the case of C/C(CCC12CC3CC(CC(C3)C1)C2)=N\NC(N)=S, the inhibition is reported as -13.2%. For C/C(=N\NC(N)=S)C12CC3CC(CC(C3)C1)C2, the inhibition was -3.2%. Work on COc1ccc(/C=C/C(=O)N(CC(C)C)C2CCS(=O)(=O)C2)cc1 (stereo unspecified) yielded an inhibition of 3.62%. For O=C(NCC1CCCO1)C1CC(=O)N(C2CCCCCC2)C1 (stereo unspecified), the inhibition was 5.65%. Compound CCOc1ccc(NC(=O)c2ccc(OC)cc2)cc1 has an inhibition of -11.8%. CCOC(=O)C(C)Sc1ncc(OC)c(Sc2ccc(Cl)cc2)n1 (stereo unspecified) showed an inhibition of 2.61%. CCOC(=O)CSc1ncc(OC)c(Sc2ccc(Cl)cc2)n1 showed an inhibition of 0.98%. With COc1ccc(NC(=O)c2ccc(-n3cccn3)nc2)cc1 the inhibition was -16.3%. For CC1Cc2ccccc2N1C(=O)CN(C)CC(=O)Nc1ccc(F)cc1 (stereo unspecified), the inhibition was -2.83%. CC(=O)c1cccc(N(C(=O)c2ccco2)C(C(=O)NC2CCCC2)c2ccccc2F)c1 (stereo unspecified) showed an inhibition of 3.81%. For CCCCn1c(N)c(N(CCC(C)C)C(=O)C2CCN(C(=O)c3ccccc3C)CC2)c(=O)[nH]c1=O, the inhibition was -4.26%. With COc1cc(NC(=O)C2CCCN(S(=O)(=O)c3ccc4[nH]c(=O)ccc4c3)C2)cc(OC)c1 (stereo unspecified) the inhibition was -0.31%. Work on NC(=O)c1cc([N+](=O)[O-])ccc1NCc1cccnc1 yielded an inhibition of -8.59%. In the case of CCOC(=O)c1ccccc1C(=O)OCC, the inhibition is reported as 7.16%. In the case of Cc1ccc(NC2=C(N3CCCCC3)C(=O)c3ccccc3C2=O)cc1, the inhibition is reported as -7.72%. Compound O=C1C(Nc2ccccc2)=C(N2CCCCC2)C(=O)c2ccccc21 has an inhibition of 30.1%. Compound Cc1ccc(CN(C(=O)c2ccco2)C2CCS(=O)(=O)C2)cc1 (stereo unspecified) has an inhibition of -3.45%. In the case of CCCN1C(=O)C2(OCCO2)c2cc(Cl)ccc21, the inhibition is reported as 3.45%. COC(=O)c1ccccc1NC(=O)COC(=O)c1ccccc1N=Nc1ccc(N(C)C)cc1 showed an inhibition of 5.14%. Compound CN(C)c1ccc(N=Nc2ccccc2C(=O)OCC(=O)N2CCCCCC2)cc1 has an inhibition of 11.9%. Compound Clc1ccc(-c2cn3c(n2)SCC3)cc1 has an inhibition of 9.61%. Work on CCSc1ncc(/C=N/Nc2ccc([N+](=O)[O-])cc2)n1C yielded an inhibition of -1.1%. Compound CCSc1ncc(/C=N/Nc2ccc(F)cc2)n1C has an inhibition of -4.38%. Work on Cc1cc(C(=O)NNC(=O)c2cccc(C(F)(F)F)c2)no1 yielded an inhibition of -7.27%. CCOc1ccc(C(=O)NC(C)(C)CC)cc1 gave an inhibition of 26.1%. CCCOc1ccc(C(=O)CCN2CCCCC2)cc1 gave an inhibition of 23.5%. In the case of CCOc1ccc(C(=O)CCN2CCCCC2)cc1, the inhibition is reported as 42.5%. Cc1ccc(-c2nc(S(=O)(=O)c3ccc(C)cc3)c(SCC(=O)NCC3CCCO3)o2)cc1 (stereo unspecified) showed an inhibition of 8.98%. For CC(=O)c1ccc(NC(=O)CCc2nc3sc4c(c3c(=O)[nH]2)CCCC4)cc1, the inhibition was 16.8%. In the case of COc1ccc(NC(=S)NC(=O)c2cncc(Br)c2)cc1, the inhibition is reported as -11.5%. In the case of CC(C)OC(=O)c1ccc(NC(=O)c2cncc(Br)c2)cc1, the inhibition is reported as 33%. CCn1cc(Br)c(C(=O)Nc2ccc(OC)cc2)n1 showed an inhibition of -0.58%. Compound CCn1cc(Br)c(C(=O)NC(=S)Nc2ccc(C(=O)OC)cc2)n1 has an inhibition of 9.85%. CN1CCN(CCc2nc3cc(NC(=O)c4ccco4)ccc3n2C)CC1 showed an inhibition of 3.05%. Work on O=S(=O)(NCCc1cn2ccccc2n1)c1ccc(F)c(C(F)(F)F)c1 yielded an inhibition of -2.32%. CCCOc1ccc(OCCn2nc(C(=O)O)c3ccccc3c2=O)cc1 gave an inhibition of 1.16%. O=c1[nH]c(=O)n(Cc2ccc(Oc3ccccc3)cc2)cc1Br gave an inhibition of 2.82%. In the case of CCc1nnc(NC(=O)CN2CCN(c3ccccc3F)CC2)s1, the inhibition is reported as 5.55%. With CC(C)C(=O)NNC(=O)CN1CCN(c2nc(-c3ccccc3)cs2)CC1 the inhibition was -10.4%. Compound CC(=O)Nc1cccc(C(=O)N2CCN(Cc3ccccc3)CC2)c1 has an inhibition of -9.84%. Work on Cc1ccc(NCC(=O)c2ccc([N+](=O)[O-])cc2)cc1 yielded an inhibition of 8.11%. For COc1ccc(C(CC(=O)c2ccc(C)cc2)Nc2ccc([N+](=O)[O-])cc2)cc1 (stereo unspecified), the inhibition was 14.3%. For CC(=O)NC(CC(=O)c1ccc([N+](=O)[O-])cc1)C(Cl)(Cl)Cl (stereo unspecified), the inhibition was 13.4%. In the case of CC(C)CC(=O)NC(Nc1ccc([N+](=O)[O-])cc1)C(Cl)(Cl)Cl (stereo unspecified), the inhibition is reported as 4.27%. Compound OC(COc1ccc(Br)cc1)Cn1ccnc1 (stereo unspecified) has an inhibition of -0.05%. For O=C(NN1CCOCC1)c1ccc(Cl)s1, the inhibition was -0.84%. For O=C(COC(=O)C1CCC1)Nc1ncc(Cl)cc1Cl, the inhibition was -10.9%. With COc1ccc(N2CCN(c3ccc(NC(=O)C4CCCCC4)cc3C#N)CC2)cc1 the inhibition was 7.01%. For Clc1ccc(CNc2ccc(CNc3ncn[nH]3)cc2)cc1, the inhibition was 2.69%. Cc1cc(C)nc(Nc2ncn[nH]2)n1 gave an inhibition of 6.87%. Work on CC1C(=O)N2CCCc3cc(NC(=O)C(=O)NCCc4ccc(F)cc4)cc1c32 (stereo unspecified) yielded an inhibition of 39.4%. Work on CC(C)c1nnc(NC(=O)CCC(=O)N2CCN(c3cccc(Cl)c3)CC2)s1 yielded an inhibition of 25.5%. Compound CC(C)c1nnc(NC(=O)CCC(=O)N2CCN(c3ccc(F)cc3)CC2)s1 has an inhibition of 6.66%. With Cc1[nH]ncc1N=Cc1ccc([N+](=O)[O-])cc1 the inhibition was 1.43%. In the case of CCOc1ccc(C(=O)CCC(=O)NCC(=O)Nc2c(C)cccc2C)cc1, the inhibition is reported as 3.97%. In the case of O=C1CSC2(C(=O)N3CCCc4cccc2c43)N1c1cccc(C(F)(F)F)c1 (stereo unspecified), the inhibition is reported as -2.03%. In the case of O=S(=O)(c1ccc(N2CC=C(c3ccccc3)CC2)nc1)N1CCCC1, the inhibition is reported as -10.8%. Compound N=C1C(c2nc3ccccc3s2)=C(O)CN1NC(=O)c1c[nH]c2ccccc12 has an inhibition of -0.06%. In the case of N=C1C(c2nc3ccccc3[nH]2)=C(O)CN1NC(=O)COc1cccc(F)c1, the inhibition is reported as -2.89%. Work on CCN(CC)S(=O)(=O)c1ccc2c(c1)N(CC(=O)N1CCCC1)C(=O)CO2 yielded an inhibition of -1.21%. With O=c1oc2ccccc2cc1-c1nc(-c2ccccc2)no1 the inhibition was 23.8%. Work on Cc1cccc(-c2noc(-c3cc4ccccc4oc3=O)n2)c1 yielded an inhibition of -1.72%. COC(=O)c1cn(-c2ccccc2)nc1-c1ccc(OC)c(OC)c1 gave an inhibition of 3.81%. CC(C)Oc1ccc(C(=O)Nc2ccc(N3CCN(C(=O)c4ccco4)CC3)cc2)cc1 showed an inhibition of 0.01%. O=C(Nc1ccc(OCc2ccccc2)cc1)c1cccs1 gave an inhibition of -4.87%. Cc1cccc(Nc2nc(N)c([N+](=O)[O-])c(N3CCCC(C)C3)n2)c1 (stereo unspecified) gave an inhibition of 10.2%. Cc1ccc(Nc2nc(N)c([N+](=O)[O-])c(N3CCC(C)CC3)n2)cc1C gave an inhibition of -4.24%. In the case of CC(NC(=O)c1cccnc1)C(c1cccs1)N1CCN(c2ccccc2F)CC1 (stereo unspecified), the inhibition is reported as -3.95%. O=Cc1ccc(Oc2ccc(F)cc2)nc1 showed an inhibition of 0.87%. In the case of CC(C)(C)c1ccc(Oc2ccc(N)cn2)cc1, the inhibition is reported as 14.1%. For O=C(NCc1ccccc1Cl)c1cnc2n(c1=O)CCS2, the inhibition was -6.04%. For Cn1cccc1/C=C1\C(=O)NC(=O)N(Cc2ccccc2)C1=O, the inhibition was 3.31%. Work on Cn1cccc1/C=C1/C(=O)NC(=O)N(Cc2ccc(F)cc2)C1=O yielded an inhibition of 11.8%. Work on N=C1C(c2nc3ccccc3s2)=C(O)CN1C1CCCCC1 yielded an inhibition of 8.1%. Work on COC(=O)c1cc(NC(=O)CN(C)C2CCS(=O)(=O)C2)cc(C(=O)OC)c1 (stereo unspecified) yielded an inhibition of -0.88%. C/C(=N\Nc1nc(C)cc(-c2ccccc2)n1)c1ccccc1 showed an inhibition of 9.83%. COc1cc(N/N=C(\C)c2ccc(O)c(C)c2)nc(-c2ccccc2)n1 showed an inhibition of 40.1%. With CC(=O)CC(=O)NC(=NC1CCCCC1)Nc1nc(C)cc(C)n1 the inhibition was 43.2%. In the case of CN(C)P(=NC(=S)c1cccn1C)(N(C)C)N(C)C, the inhibition is reported as 0.74%. With Cc1ccc(-n2cccc2C(=O)NS(=O)(=O)c2ccc(C)cc2)cc1 the inhibition was -6.77%. C#CC(=O)CCC1CCCN1C(=O)OC(C)(C)C (stereo unspecified) gave an inhibition of 5.07%. For Cc1ccc(S(=O)(=O)N2CCOCC2)cc1NC(=O)COC(=O)C1(C)CC1(Cl)Cl (stereo unspecified), the inhibition was 11.2%. Cc1ccn2c(=O)cc(C)nc2c1 showed an inhibition of -4.1%. For Cc1cc(=O)n2ccsc2n1, the inhibition was 0.36%.

From PubChem BioAssay AID449762 (Southern Research Specialized Biocontainment Screening …, 2010)
